Measured values published in PubChem BioAssay AID652016 (National Center for Advancing Translational Sciences (NCATS), 2013).
Inconclusive results are not listed. Activity calls are given as the source filed them. Calls come from the whole dose curve; as a rule, active = well fitted inhibition curve with a large enough effect; inconclusive = small, poorly fitted or top-dose-only effect; inactive = flat fitted curve, though single readings scatter.

Biological target: Luciferin 4-monooxygenase (Photinus pyralis) (UniProt P08659)
Sequence (P08659 whole entry, looked up): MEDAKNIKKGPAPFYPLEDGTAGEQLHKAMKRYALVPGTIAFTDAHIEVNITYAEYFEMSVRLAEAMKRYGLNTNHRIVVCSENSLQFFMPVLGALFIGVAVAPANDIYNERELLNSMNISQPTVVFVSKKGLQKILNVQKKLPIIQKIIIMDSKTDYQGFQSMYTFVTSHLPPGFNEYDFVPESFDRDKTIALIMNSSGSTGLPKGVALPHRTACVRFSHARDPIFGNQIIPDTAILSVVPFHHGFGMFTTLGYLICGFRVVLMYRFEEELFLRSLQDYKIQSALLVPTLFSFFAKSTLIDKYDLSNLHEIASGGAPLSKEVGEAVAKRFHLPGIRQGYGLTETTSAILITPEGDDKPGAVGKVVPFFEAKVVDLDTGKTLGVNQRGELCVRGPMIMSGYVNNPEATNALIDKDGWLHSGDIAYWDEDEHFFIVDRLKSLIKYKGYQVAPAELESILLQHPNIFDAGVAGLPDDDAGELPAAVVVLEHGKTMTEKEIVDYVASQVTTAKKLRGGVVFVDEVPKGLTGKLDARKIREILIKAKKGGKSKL
Assay: qHTS Assay for Inhibitors of Firefly Luciferase from the GSK Published Protein Kinase Inhibitor Set
Details: purified firefly luciferase, luminescence inhibition; series mostly up to 57.5 µM
How it was run: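 Enzyme-level luminescence assay: compounds titrated (about 60uM down to 300pM) into substrate buffer (10uM ATP, 10uM D-luciferin, pH 7.5 Tris acetate with Mg, Tween-20, BSA), then 10nM firefly luciferase added; read after ~5 min.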
Potency is the fitted concentration of half-maximal effect.

Potency, inactive:
NC(=O)Cc1ccccc1Oc1nccc(-c2c(-c3ccc(F)cc3)ncn2C2CCNCC2)n1
COc1cccc(C=NNc2ncnc3c2cnn3-c2cccc(OC)c2)c1
Fc1ccc(-c2ncn(C3CCNCC3)c2-c2ccnc(Oc3cccc(C(F)(F)F)c3)n2)cc1
COc1cc(C=NNc2ncnc3c2cnn3-c2ccccc2)ccc1O
O=C(O)c1ccc(Oc2nccc(-c3c(-c4ccc(F)cc4)ncn3C3CCNCC3)n2)cc1
CS(=O)(=O)Nc1ccc(-c2cc(-c3ccccc3)cc(C(N)=O)c2N)cc1
Cc1nnc(-c2cccc(-c3ccc(C(=O)NCC4CC4)cc3)c2)o1
O=C(OC1CNC(C#Cc2cc3ncnc(Nc4ccc(Cc5ccccc5)cc4)c3s2)C1)N1CCOCC1 (stereo not drawn)
CC(=O)Nc1cccc(C#Cc2cncnc2Nc2ccc(OCc3cccc(F)c3)c(Cl)c2)n1
Fc1ccc(-c2ncn(C3CCNCC3)c2-c2ccnc(Oc3ccc(F)c(F)c3)n2)cc1
COc1cc2c(cc1Nc1nc(N3CCc4ccccc43)c3cc[nH]c3n1)N(C(=O)CN(C)C)CC2
COc1ccc(-c2nn3ncccc3c2-c2ccnc(Nc3ccc(F)c(F)c3)n2)cc1
Fc1ccc(-c2ncn(C3CCNCC3)c2-c2ccnc(Oc3ccc(Oc4ccccc4)cc3)n2)cc1
CCc1nn2ncccc2c1-c1ccnc(NC2CC2)n1
CNC(=O)c1sc(-n2cnc3cc(OC)c(OC)cc32)cc1OCc1ccccc1C(F)(F)F
CC(C)c1ccc(-c2cc(-c3cn[nH]c3-c3ccccn3)ccn2)cc1
CCN(CC)S(=O)(=O)c1ccc(OC)c(Nc2ncc(-c3ccccc3)o2)c1
Nc1nccc(-c2c(-c3ccc(F)cc3)ncn2C2CCC(O)CC2)n1 (stereo not drawn)
COc1cc(N2CCN(C(C)C)CC2)ccc1Nc1nc(Nc2cccc(F)c2C(=O)O)c2cc[nH]c2n1
CN1CCC(C(=O)Nc2n[nH]c3nc(-c4ccc(O)cc4)c(Br)cc23)CC1
CS(=O)(=O)CCNCc1nc(-c2ccc3ncnc(Nc4ccc(OCc5cccc(C(F)(F)F)c5)cc4)c3c2)cs1
CCOc1ccc2c(-c3ccnc(Nc4cccc(C(F)(F)F)c4)n3)cnn2n1
CCCN1CCC=C(c2ccc(Nc3nc(Nc4ccccc4C(N)=O)c4cc[nH]c4n3)c(C)c2)C1
COC(=O)Nc1nc2ccc(Oc3ccc(NC(=O)Nc4cccc(Br)c4)cc3)cc2[nH]1
CC(Oc1cc(-n2cnc3ccc(OC4CCN(C)CC4)cc32)sc1C(N)=O)c1ccccc1Cl (stereo not drawn)
CCn1c(-c2nonc2N)nc2c(C#CC(C)(C)O)nc(OC(CN)c3ccccc3)cc21 (stereo not drawn)
COc1cc(Nc2ncc3c(C)nc(-c4cccc(Oc5ccccc5)c4)n3n2)cc(OC)c1OC
COc1cccc(Nc2nccc(-c3cnn4ncccc34)n2)c1
NS(=O)(=O)c1ccc(N=Cc2c(O)[nH]c3ccc4ncsc4c23)cc1
O=C(Nc1n[nH]c2nnc(-c3cccnc3)cc12)C1CC1
Clc1ccc(-c2nn3ncccc3c2-c2ccnc(Nc3ccccc3)n2)cc1
CN1CCC(n2cnc(-c3ccc(F)cc3)c2-c2ccnc(Nc3ccccc3)n2)CC1

Potency, active:
N#Cc1cccc(Nc2ncc(-c3ccccc3)o2)c1 1030 nM
